Test [1] addresses T1, 3-phosphoinositide-dependent protein kinase 1 (Homo sapiens) (UniProt O15530).
T1 sequence (whole entry): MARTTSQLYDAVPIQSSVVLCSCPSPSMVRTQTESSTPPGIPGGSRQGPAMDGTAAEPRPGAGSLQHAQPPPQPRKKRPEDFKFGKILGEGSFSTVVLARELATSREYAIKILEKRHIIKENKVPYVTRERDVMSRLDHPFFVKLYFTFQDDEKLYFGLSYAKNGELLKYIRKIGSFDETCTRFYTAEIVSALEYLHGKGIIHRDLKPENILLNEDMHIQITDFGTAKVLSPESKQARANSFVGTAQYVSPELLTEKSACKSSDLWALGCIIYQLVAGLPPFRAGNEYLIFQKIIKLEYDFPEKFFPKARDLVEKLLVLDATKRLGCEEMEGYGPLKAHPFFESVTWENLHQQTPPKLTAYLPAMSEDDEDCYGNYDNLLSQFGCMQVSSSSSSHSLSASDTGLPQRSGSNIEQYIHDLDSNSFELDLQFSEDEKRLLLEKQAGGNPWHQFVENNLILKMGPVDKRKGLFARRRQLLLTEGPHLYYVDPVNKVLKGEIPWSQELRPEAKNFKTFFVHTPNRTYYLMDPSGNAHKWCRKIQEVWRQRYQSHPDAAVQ
As to conditions: at 0.1 µM.

The target of test [2] is cAMP-dependent protein kinase catalytic subunit alpha (Homo sapiens) (UniProt P17612). Particulars: at 0.1 µM.
For test [3] the target is unchanged. As to conditions: at 1 µM.
Test [4] deals with Protein kinase C alpha type (Homo sapiens) (UniProt P17252). Particulars: at 0.1 µM.
For test [5] the target is unchanged. Particulars: at 1 µM.
For test [6], the target named is Protein kinase C beta type (Homo sapiens) (UniProt P05771). As to conditions: at 0.1 µM.
Test [7] has the same target. Particulars: at 1 µM.
Test [8] addresses Protein kinase C eta type (Homo sapiens) (UniProt P24723). Particulars: at 0.1 µM.
Test [9] has the same target. As to conditions: at 1 µM.
In test [10] the target is Protein kinase C gamma type (Homo sapiens) (UniProt P05129). As to conditions: at 0.1 µM.
For test [11] the target is unchanged. Particulars: at 1 µM.
Test [12] deals with T2, Protein kinase C iota type (Homo sapiens) (UniProt P41743).
T2 sequence (whole entry): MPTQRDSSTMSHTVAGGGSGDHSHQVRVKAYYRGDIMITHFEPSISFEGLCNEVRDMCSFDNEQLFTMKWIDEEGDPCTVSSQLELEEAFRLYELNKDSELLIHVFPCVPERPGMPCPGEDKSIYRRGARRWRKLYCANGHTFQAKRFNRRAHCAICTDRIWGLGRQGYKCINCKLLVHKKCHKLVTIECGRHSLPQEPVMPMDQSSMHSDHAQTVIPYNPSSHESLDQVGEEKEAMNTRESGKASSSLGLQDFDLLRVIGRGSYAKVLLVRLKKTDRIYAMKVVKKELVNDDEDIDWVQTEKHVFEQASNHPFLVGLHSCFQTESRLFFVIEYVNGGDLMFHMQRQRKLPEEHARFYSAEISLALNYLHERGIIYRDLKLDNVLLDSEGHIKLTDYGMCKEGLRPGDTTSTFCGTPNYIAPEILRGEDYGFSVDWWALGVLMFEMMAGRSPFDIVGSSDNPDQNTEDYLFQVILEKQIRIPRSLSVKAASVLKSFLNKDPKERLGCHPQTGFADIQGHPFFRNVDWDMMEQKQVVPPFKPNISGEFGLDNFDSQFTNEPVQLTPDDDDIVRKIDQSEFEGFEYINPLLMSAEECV
Particulars: at 0.1 µM.

Test [13] deals with T2, Protein kinase C iota type (Homo sapiens). As to conditions: at 1 µM.
Test [14] addresses Protein kinase C theta type (Homo sapiens) (UniProt Q04759). As to conditions: at 0.1 µM.
The target is the same in test [15]. Particulars: at 1 µM.
Test [16] addresses Protein kinase C beta type (Homo sapiens) (UniProt P05771). As to conditions: at 0.1 µM. The source holds these as a separate data set.
Test [17] has the same target. Particulars: at 1 µM. The source holds these as a separate data set.
Test [18] concerns the target T3, Serine/threonine-protein kinase D1 (Homo sapiens) (UniProt Q15139).
T3 sequence (whole entry): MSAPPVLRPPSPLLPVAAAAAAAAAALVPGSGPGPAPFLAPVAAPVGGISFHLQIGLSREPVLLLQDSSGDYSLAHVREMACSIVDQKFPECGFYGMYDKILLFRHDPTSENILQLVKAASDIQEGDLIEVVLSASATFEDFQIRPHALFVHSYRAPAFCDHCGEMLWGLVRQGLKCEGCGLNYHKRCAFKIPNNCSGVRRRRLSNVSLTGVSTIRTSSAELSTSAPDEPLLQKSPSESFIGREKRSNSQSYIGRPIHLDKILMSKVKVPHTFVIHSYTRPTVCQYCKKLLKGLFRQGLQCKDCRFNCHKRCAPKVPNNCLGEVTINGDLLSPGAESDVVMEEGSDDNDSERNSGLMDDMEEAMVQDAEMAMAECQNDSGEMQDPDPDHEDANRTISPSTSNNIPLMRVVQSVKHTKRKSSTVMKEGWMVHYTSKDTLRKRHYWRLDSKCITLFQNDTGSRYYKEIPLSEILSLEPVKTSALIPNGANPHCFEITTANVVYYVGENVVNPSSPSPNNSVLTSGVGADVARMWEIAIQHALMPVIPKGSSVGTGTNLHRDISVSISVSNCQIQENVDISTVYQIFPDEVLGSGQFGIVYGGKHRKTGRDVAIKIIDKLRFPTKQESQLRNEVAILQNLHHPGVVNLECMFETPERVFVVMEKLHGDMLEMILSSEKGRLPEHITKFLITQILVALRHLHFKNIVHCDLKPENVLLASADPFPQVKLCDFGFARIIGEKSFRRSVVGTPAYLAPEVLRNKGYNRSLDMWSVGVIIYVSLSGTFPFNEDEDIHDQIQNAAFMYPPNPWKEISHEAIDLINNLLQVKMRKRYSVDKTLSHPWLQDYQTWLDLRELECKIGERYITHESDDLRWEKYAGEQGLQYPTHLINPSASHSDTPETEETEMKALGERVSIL
Particulars: at 0.1 µM.

Test [19] has as its target T3, Serine/threonine-protein kinase D1 (Homo sapiens). As to conditions: at 1 µM.
The target in test [20] is T4, Serine/threonine-protein kinase D2 (Homo sapiens) (UniProt Q9BZL6).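 Further: reported percent inhibition values are means, part of the GSK PKIS kinase panel screen.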
T4 sequence (whole entry): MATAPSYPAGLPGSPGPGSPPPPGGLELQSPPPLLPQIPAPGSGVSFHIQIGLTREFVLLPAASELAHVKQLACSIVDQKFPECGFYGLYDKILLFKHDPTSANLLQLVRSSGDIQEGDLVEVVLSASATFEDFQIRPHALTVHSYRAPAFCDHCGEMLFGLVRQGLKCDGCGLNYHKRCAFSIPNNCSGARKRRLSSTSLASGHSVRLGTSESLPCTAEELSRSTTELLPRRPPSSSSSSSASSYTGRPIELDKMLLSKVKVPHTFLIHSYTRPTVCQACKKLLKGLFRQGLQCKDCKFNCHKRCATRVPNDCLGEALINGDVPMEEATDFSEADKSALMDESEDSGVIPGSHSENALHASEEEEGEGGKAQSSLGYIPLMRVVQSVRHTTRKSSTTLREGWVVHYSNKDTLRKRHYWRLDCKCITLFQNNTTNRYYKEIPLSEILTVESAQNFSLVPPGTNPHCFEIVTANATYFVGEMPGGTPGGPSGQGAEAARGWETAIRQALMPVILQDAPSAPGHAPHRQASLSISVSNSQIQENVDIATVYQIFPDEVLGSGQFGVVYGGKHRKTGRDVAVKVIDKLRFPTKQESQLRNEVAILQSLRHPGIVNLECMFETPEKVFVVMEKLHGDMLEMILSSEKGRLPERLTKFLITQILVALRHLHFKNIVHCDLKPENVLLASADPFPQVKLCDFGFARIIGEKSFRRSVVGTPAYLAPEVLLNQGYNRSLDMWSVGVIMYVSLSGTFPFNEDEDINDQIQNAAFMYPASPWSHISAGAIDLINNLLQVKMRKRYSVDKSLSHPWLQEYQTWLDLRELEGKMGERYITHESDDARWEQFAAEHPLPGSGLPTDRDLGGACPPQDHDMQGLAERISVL
As to conditions: at 0.1 µM.

The results in this text go back to ChEMBL document CHEMBL1961873, “Compounds: GSK PKIS; Assays: Nanosyn kinase panel” (2012).

Sequence of Protein kinase C theta type (Homo sapiens) (Q04759 whole entry, looked up): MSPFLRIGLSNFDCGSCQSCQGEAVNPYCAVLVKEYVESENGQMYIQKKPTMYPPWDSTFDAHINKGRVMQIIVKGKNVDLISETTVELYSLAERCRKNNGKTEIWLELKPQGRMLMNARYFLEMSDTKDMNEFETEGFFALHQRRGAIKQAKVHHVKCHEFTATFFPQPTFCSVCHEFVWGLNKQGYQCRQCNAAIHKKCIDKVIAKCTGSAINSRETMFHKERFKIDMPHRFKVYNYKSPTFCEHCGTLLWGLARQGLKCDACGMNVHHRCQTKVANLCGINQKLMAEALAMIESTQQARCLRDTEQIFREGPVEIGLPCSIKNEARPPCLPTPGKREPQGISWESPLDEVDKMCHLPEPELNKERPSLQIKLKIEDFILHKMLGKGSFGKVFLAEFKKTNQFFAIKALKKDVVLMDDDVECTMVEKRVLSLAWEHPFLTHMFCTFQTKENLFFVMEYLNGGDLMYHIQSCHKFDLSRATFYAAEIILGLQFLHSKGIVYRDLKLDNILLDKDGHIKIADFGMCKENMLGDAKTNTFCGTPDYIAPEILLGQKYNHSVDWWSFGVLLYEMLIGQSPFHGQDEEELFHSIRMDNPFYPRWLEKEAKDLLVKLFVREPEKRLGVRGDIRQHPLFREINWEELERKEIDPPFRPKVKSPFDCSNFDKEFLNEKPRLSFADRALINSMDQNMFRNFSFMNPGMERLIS
Sequence of Protein kinase C eta type (Homo sapiens) (P24723 whole entry): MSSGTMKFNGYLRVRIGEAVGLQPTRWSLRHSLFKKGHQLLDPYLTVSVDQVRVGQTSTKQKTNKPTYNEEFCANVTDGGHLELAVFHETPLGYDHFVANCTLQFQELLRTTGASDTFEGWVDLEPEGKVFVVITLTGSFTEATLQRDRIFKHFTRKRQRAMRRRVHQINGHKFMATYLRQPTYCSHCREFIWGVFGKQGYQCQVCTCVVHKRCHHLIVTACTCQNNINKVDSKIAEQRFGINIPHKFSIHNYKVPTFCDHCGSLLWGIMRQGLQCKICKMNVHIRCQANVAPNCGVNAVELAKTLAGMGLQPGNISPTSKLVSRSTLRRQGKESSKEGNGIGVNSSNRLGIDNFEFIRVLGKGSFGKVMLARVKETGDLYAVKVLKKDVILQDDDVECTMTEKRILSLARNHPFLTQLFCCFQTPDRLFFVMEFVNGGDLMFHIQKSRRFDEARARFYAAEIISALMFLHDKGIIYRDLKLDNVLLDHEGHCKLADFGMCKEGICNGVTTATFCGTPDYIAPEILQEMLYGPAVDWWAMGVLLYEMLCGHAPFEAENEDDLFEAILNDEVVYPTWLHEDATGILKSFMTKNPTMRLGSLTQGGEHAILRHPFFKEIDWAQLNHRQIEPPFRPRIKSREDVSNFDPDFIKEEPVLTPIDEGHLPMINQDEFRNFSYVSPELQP
Sequence of Protein kinase C beta type (Homo sapiens) (P05771 2-671 limits assumed): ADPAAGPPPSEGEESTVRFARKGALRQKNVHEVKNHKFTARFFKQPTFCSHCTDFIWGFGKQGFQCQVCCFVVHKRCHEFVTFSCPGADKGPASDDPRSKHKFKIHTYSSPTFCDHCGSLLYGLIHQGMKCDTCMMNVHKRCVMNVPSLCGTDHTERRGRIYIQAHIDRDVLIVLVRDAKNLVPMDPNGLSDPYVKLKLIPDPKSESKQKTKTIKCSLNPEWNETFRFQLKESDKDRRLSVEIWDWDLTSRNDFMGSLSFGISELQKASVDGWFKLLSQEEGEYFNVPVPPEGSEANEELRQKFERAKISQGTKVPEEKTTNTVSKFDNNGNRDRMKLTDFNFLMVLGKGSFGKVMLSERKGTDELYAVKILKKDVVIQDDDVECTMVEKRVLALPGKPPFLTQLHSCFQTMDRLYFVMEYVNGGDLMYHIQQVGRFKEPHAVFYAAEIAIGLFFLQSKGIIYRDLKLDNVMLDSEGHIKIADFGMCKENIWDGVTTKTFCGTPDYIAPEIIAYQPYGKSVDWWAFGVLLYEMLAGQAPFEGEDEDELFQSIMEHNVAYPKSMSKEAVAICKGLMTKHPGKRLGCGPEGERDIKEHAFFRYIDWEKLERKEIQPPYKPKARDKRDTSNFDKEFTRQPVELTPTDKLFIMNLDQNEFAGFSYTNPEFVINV

A word on the inhibition: it is the relative decrease from the control value, in per cent. Take `COC(=O)c1ccc2c(c1)C(=Cc1cc(Br)c(O)c(Br)c1)C(=O)N2`: the inhibition in test [1] was -0.14%; in test [2], 1.68%; in [3] it was 0.85%; in test [4], 0.87%; in test [5] it was 2.31%; in test [6], -0.23%. Also, the inhibition in [7] is -0.51%; in test [8] it was 2.26%; in [9] it was 3.91%; in [10], 1.07%; in [11], 0.79%; in test [12], 1.17%. The inhibition turned out to be 0.96% in test [13]; 1.25% in [14]; 1.86% in test [15]; 1.12% in test [16]; 1.9% in test [17]; 5.07% in test [18]. Further, the inhibition was determined as 7.26% in [19] and 4.47% in test [20].
`CC(C)c1ccc2c(c1)NC(=O)/C2=N/Nc1ccc(S(N)(=O)=O)cc1`: the inhibition in [1] is 0.82%; in test [2] it was 1.46%; in test [3], 0.47%; in [4] it was -0.57%; in test [5], 0.11%; in test [6], -0.04%. Moreover, the inhibition is -5.38% in test [7]; 2.07% in [8]; -1.13% in test [9]; -0.1% in test [10]; -0.76% in test [11]; -1.39% in test [12]. Besides, the inhibition is -2.44% in test [13]; -0.41% in test [14]; -0.44% in [15]; -0.24% in test [16]; 0.73% in test [17]; 0.07% in test [18]. Also, the inhibition in test [19] was 0.8%; in test [20] it was -0.15%.
With `CCS(=O)(=O)c1ccc(OC)c(Nc2nccc(N(C)c3ccc4c(C)n[nH]c4c3)n2)c1`, the inhibition in [1] is -0.7%; in test [2], 2.41%; in test [3] it was 0.84%; in test [4], 0.55%; in [5], 1.48%; in test [6] it was 0.4%. The inhibition in test [7] is -2.93%; in [8], 3.8%; in test [9], 6.38%; in [10] it was 0.63%; in test [11], 3.15%; in [12], 2.77%. The inhibition in test [13] was determined as 2.66%; in [14] it was 2.68%; in [15], 2.9%; in test [16] it was 1.61%; in [17], 2.71%; in test [18], 4.99%. Moreover, the figures for the inhibition in [19] and in [20] were 6.33% and 4.18%, respectively.
As to `c1ccc(Cc2nc3ccc(Nc4ncnc5ccccc45)cc3[nH]2)cc1`, the inhibition was found to be 0.78% in test [1]; 1.15% in [2]; 2.76% in test [3]; 1.22% in test [4]; 4.52% in test [5]; 1.26% in test [6]. Besides, the inhibition in test [7] is 1.59%; in test [8] it was 2.55%; in [9], 2.75%; in test [10], 1.69%; in test [11], 2.9%; in test [12], 0.63%. Also, the inhibition in test [13] stood at 0.68%; in test [14], 1.76%; in [15], 2.47%; in test [16] it was 0.1%; in test [17], 0.12%; in test [18], 2.88%. Moreover, the inhibition is 6.43% in test [19] and 2.49% in test [20].
Take `Cc1cc(O)cc(C)c1/C=C/c1cncc(C(=O)N(C)C)c1`: the inhibition is 4.18% in [1]; 1.98% in [2]; 0.93% in test [3]; 0.28% in test [4]; 1.71% in [5]; 0.67% in test [6]. In addition, the inhibition in test [7] worked out at 1.26%; in [8], 3%; in test [9] it was 4.61%; in test [10], 1.75%; in test [11], 4.07%; in test [12], 0.51%. Also, the inhibition came out at 1.32% in [13]; 0.96% in [14]; 0.78% in [15]; 0.19% in test [16]; 3% in test [17]; 1.61% in test [18]. Also, the figures for the inhibition in [19] and in [20] were 2.79% and -2.38%, respectively.
`Nc1ccc(C#Cc2cncnc2Nc2ccc(OCc3cccc(F)c3)c(Cl)c2)cc1`: the inhibition in test [1] was -0.28%; in test [2] it was 3.59%; in test [3], 2.77%; in [4] it was 0.42%; in test [5] it was 1.03%; in test [6], 1.2%. Moreover, the inhibition was 2.03% in [7]; 4.79% in [8]; 2.72% in test [9]; -0.9% in test [10]; 1.26% in [11]; 1.82% in test [12]. Moreover, the inhibition in test [13] amounted to 1.53%; in [14], 1.3%; in test [15] it was 1.13%; in test [16] it was 0.84%; in [17] it was 0.6%; in test [18] it was 4.09%. Further, the results for the inhibition in test [19] and in [20] were 3.44% and 3.76%, respectively.
With `COc1cccc(-n2ncc3c(N/N=C/c4ccc(S(C)(=O)=O)cc4)ncnc32)c1`, the inhibition in test [1] was 2.37%; in [2], -3.29%; in [3] it was -0.93%; in test [4], -3.07%; in [5], -0.59%; in test [6], 2.22%. Besides, the inhibition in test [7] was 7.27%; in [8], 1.23%; in [9], 2.85%; in test [10], 1.86%; in test [11], 3.18%; in test [12], 2.06%. Also, the inhibition in [13] was 0.98%; in [14] it was -0.11%; in test [15] it was 1.19%; in test [16], 2.19%; in [17], 13.3%; in [18], -2.12%. Moreover, the inhibition in test [19] is -1.45%; in test [20], -2.64%.
